About 27,000 (9.3%) of roughly 290,000 compounds were called active. Many of the other results were omitted from the sample, so actives are more common in it than they were. Values without a mark were called inactive. Rule as the data show it: active = inhibition mostly above about 28% (no sharp cut-off); inactive = mostly below about 43%.
Test: A qHTS for Small Molecule Inhibitors of Shiga Toxin; also: 0% is about no effect
Conditions: Vero cells, Shiga toxin protein synthesis inhibition reporter; at 38.7 µM, active compounds read high

SMILES	inhibition
COCCC(=O)N1CCC(Oc2ccc(C(=O)NCc3ccon3)cc2)CC1	-10.3%
CC(C)=C1SC(N2CCN(c3ccc(C)c(Cl)c3)CC2)=NC1=O	7.4%
Nc1nc(SC23CC4CC(CC(C4)C2)C3)ns1	1.53%
CCCCn1c(-c2cccc(C)c2)nc2cc3[nH]c(=O)c(C(C)C)nc3cc21	9.49%
COc1ccccc1N1CCN(C(=O)c2ccc(NC3=NC4CS(=O)(=O)CC4S3)cc2)CC1 (stereo unspecified)	-1.81%
COc1ccc(OC)c(/C=C/C(=O)OCC(=O)Nc2ccc3c(c2)OCCO3)c1	-11%
O=C(NC(Cc1ccccc1)C(=O)O)/C(=C\c1ccccc1)NC(=O)c1ccco1 (stereo unspecified)	-11.9%
CCCc1nc2scc(-c3ccc(C)cc3)c2c(=O)n1N	44.2%
Cn1c(=O)[nH]c(=O)c2c1nc(N1CCN(C(c3ccccc3)c3ccccc3)CC1)n2CCO	-11.3%
CC(=O)Oc1ccc(-c2cccc(C(=O)N3CCCCC3)c2)cc1	37.3%
CSc1ccc(S(=O)(=O)N2CCC(C(=O)NCCc3ccccc3)CC2)cc1	56.2%
Cc1cccc(C(=O)Nc2ccc(CC(=O)O)cc2)c1	18.5%
CCc1ccc(C(=O)NC(=S)Nc2ccccc2N2CCOCC2)cc1	-5.58%
O=c1c2ccccc2nnn1CSc1nnnn1-c1ccccc1	62.9%
Cc1cc2cc3c(N)[nH]nc3nc2cc1C	40.9% (active)
O=C1N/C(=C/c2cccn2-c2ccccc2)C(=O)N1c1cccc(Cl)c1	60.1% (active)
N#Cc1ccc(S(=O)(=O)NCC(=O)OCC(=O)NCCc2ccccc2)cc1	-5.8%
Cc1cccc(-c2nc(CS(=O)CC(=O)NC(C)CCc3ccccc3)c(C)o2)c1 (stereo unspecified)	-4.68%
COc1ccc(NC(=O)Nc2cccc3cccnc23)cc1	79.2% (active)
O=C(Nc1cccc2ccccc12)N1CCN(Cc2ccc3c(c2)OCO3)CC1	-3.81%
O=C(O)CCCN1C(=O)C2C3c4ccccc4C(c4ccccc43)[C@@H]2C1=O (stereo partly specified)	-10.8%
CC(=O)Nc1ccc(C(=O)Nc2nc(-c3cc(C)n(Cc4ccccc4)c3C)cs2)cc1	-6.21%
O=C(O)CCCC(=O)N1N=C(c2ccco2)CC1c1ccco1 (stereo unspecified)	-14%
CCOC(=O)N1CCN(S(=O)(=O)c2ccc(-n3cnnn3)cc2)CC1	5.66%
CC(C)(C)C(=O)c1cnc(Nc2ccccc2)s1	87% (active)
COC(=O)c1cc(NC(=O)C2C3C=CC(C3)C2C(=O)O)cc(C(=O)OC)c1 (stereo unspecified)	-19%
